Most compounds without a hit are left out; they make up all but 6.7% or so of the library.
Anthrax LF prot: inhibitors of Bacillus anthracis lethal factor protease; P15917; multiplex microsphere protease cleavage assay, LF; inhibition, % at 10 µM; hit rate 0.12% among 360,000; AID 588501; further: plate controls were buffer without enzyme for full effect and enzyme alone for no effect
Target sequence (P15917 whole entry, looked up): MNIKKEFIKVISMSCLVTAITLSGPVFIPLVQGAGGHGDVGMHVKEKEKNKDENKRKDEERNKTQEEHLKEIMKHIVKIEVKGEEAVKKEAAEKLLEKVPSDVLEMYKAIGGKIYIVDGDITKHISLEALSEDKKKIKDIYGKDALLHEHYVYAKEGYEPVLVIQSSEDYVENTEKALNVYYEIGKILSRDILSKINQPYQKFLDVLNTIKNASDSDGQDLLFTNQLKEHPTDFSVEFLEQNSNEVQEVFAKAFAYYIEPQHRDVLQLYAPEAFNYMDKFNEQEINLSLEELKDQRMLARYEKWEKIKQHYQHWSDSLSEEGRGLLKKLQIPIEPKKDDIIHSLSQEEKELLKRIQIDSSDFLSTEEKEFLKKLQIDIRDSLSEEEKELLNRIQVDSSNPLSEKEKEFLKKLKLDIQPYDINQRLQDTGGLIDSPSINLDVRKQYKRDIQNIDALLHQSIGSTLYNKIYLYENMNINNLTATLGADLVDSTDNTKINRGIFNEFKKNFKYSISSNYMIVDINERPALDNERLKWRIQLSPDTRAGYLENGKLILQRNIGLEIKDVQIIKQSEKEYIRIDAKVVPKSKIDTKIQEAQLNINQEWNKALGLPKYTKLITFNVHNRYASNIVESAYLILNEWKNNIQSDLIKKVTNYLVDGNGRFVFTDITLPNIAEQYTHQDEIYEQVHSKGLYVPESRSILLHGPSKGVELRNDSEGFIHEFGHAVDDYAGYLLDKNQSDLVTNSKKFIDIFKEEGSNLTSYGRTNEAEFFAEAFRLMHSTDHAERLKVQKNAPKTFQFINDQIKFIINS
BoNT-A LC inh2: blocks Botulinum neurotoxin A light chain protease | multiplex microsphere protease substrate cleavage, flow cytometry | inhibition, % at 10 µM | hit rate 0.17% among 360,000; further: plate controls were buffer without enzyme for full effect and enzyme alone for no effect
FBA Mtb inh: Mtb fructose-bisphosphate aldolase inhibition | P9WQA3 | purified M. tuberculosis FBA, fluorescence read-out | inhibition, % at 1 µM | hit rate 2.3% among 360,000 | AID 588726; in the data active means inhibition above about 27%;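 further: 0% = vehicle and 100% = reference inhibitor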
BoNT F protease: inhibitors of Botulinum neurotoxin F light chain protease | Multiplex microsphere protease cleavage assay, flow cytometry | inhibition, % at 10 µM | hit rate 0.22% among 360,000 | AID 588497; in the data active means inhibition above about 35%, passing the limit was not always enough; inconclusive means no clear call, values can overlap the other calls; further: plate controls were buffer without enzyme for full effect and enzyme alone for no effect
GDH-TPI inh: counter-screen for M. tuberculosis FBA inhibitors: GDH-TPI coupled enzymes; GDH-TPI coupled enzyme counterscreen, NADH absorbance; inhibition, % at 4.8 µM; hit rate 1.2% among 360,000; in the data active means inhibition above about 30%;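 further: 0% = DMSO wells and 100% = wells lacking the enzyme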
Bead autofluor: compound fluorescence in toxin protease inhibitor counterscreen; compound autofluorescence counterscreen, microsphere flow cytometry; stronger effect = higher value; fluorescence intensity (concentration not given with the values); hit rate 3.1% among 360,000; in the data active means fluorescence intensity above about 16000; inconclusive means no clear call, values can overlap the other calls
* marks the source's active call; other numbers are inactive results; ? = inconclusive; · = not tested or not shown; + = active, no number; ! = a repeat was not active. Unless noted, no stated cut-off is given here; in the data, active means inhibition above about 30%; inconclusive means no clear call, values can overlap the other calls; inactive means below that.

SMILES | Anthrax LF prot | BoNT-A LC inh2 | FBA Mtb inh | BoNT F protease | GDH-TPI inh | Bead autofluor
Cc1ccc(S(=O)(=O)N2CCC3(CC2)CC(=O)c2ccccc2O3)cc1 | -2 | -1 | 9 | -10 | 2 | 4904
COc1cc(C#Cc2c(-c3cncn3C)n(C)c3ccc(-c4ccc(CN5CCOCC5)cc4)cc23)cc(OC)c1 | -5 | -1 | 14 | -7 | 15 | 3601
CC1CCC2(CC1)NC(=O)N(NC(=O)c1cccs1)C2=O (stereo unspecified) | 3 | 1 | -3 | -6 | -6 | 5457
O=C(/C=C/c1ccccc1)NC(=S)NNC(=O)c1cnccn1 | -22 | 2 | 5 | ? | 41* | 3372
CSc1nc(-c2ccccc2)ccc1C(N)=O | -1 | ? | -6 | -5 | 2 | 21978*
O=C1C=Cc2cccc3ccc(O)c1c23 | 38* | 61* | 7 | 12 | 16 | 3437
Cc1ccc(CNS(=O)(=O)NCc2ccccc2)cc1 | 2 | -2 | 3 | -58 | -5 | 5224
NCC12CC3CC(C1)CC(CN)(C3)C2 | -3 | 0 | -3 | -7 | -11 | 23074*
Cc1ccc(S(=O)(=O)NNC(=O)Nc2ccc(Cl)cc2)cc1 | 2 | 0 | 2 | 4 | 4 | 8992
Cc1nn(-c2ccccc2)c(C)c1CNC(=O)c1ccc(S(=O)(=O)NCc2ccco2)cc1 | -4 | 0 | 2 | -2 | 1 | 3841
Cc1ccc(/C(N)=N/OC(=O)Cc2cccs2)cc1 | -2 | -1 | -3 | -2 | -6 | 23460*
OC[C@H]1O[C@@H](Oc2ccc3cc(Br)ccc3c2)[C@H](O)[C@@H](O)[C@H]1O | -3 | -2 | -1 | -3 | 2 | ?
CC(=O)Nc1nc2ccccc2n1Cc1ccccc1C | -8 | -2 | -3 | -43 | 5 | 4298
Cc1ccc(-c2[nH]c(-c3ccc(C(=O)O)cc3)nc2-c2ccccc2)cc1 | -1 | -1 | + | -6 | 17 | 2728
COC(=O)COc1ccc(S(=O)(=O)Nc2ccc3c(c2)OCCO3)cc1Cl | -4 | 5 | 6 | 5 | 3 | 20964*
Nc1ccc(C(=O)N/N=C/c2c[nH]c3ccccc23)cc1 | 1 | -1 | 0 | 10 | 41* | 3743
CC1CCN(c2nnc(NC(=O)Cn3c(=O)oc4ccccc43)s2)CC1 | -2 | 0 | 0 | 6 | 0 | 5234
O=C(CSc1cc(Cl)ccc1Cl)NCC1CCCO1 (stereo unspecified) | -1 | 1 | 0 | 0 | -3 | 22708*
CCCCOc1ncnc2c1[nH]c1ccc(OCC)cc12 | 0 | 2 | 8 | 1 | 9 | 18958*
COc1ccccc1-c1nnc(NC(=O)OCC(C)C)s1 | 3 | 0 | 14 | 12 | 9 | 4706
Nc1nc(SCC(=O)Nc2ccc(Cl)c(S(=O)(=O)N3CCOCC3)c2)n[nH]1 | -12 | 0 | 0 | -12 | -1 | 6232
FC(F)(F)c1ccc(/C=N/N2CCN(Cc3cccc4ccccc34)CC2)cc1 | -9 | -4 | -2 | -9 | 4 | 17471*
CCOc1ccccc1C(=O)NC(C)c1ccc2c(c1)OCO2 (stereo unspecified) | 1 | 5 | -1 | 2 | 1 | 18046*
COc1ccc(-c2cc(=O)c3c(OC)c(OC)c(OC)cc3o2)cc1 | 4 | 0 | -1 | -8 | 32* | 5710
Cc1ccc(C(=O)NC(=S)Nc2ccc(-c3ccc(CO)o3)cc2)cc1 | -4 | 1 | 1 | 0 | 10 | 4516
SMILES | Anthrax LF prot | BoNT-A LC inh2 | FBA Mtb inh | BoNT F protease | GDH-TPI inh | Bead autofluor
COC(=O)C(NC(=O)C(C)Oc1ccccc1)C(C)C (stereo unspecified) | -6 | ? | -1 | 0 | -4 | 20348*
CC(C)n1ncc(C(N)=O)c1N | 1 | -1 | 3 | -11 | 1 | 4391
Cc1ccc(OCc2nnc(SCC(=O)Nc3ccc4c(c3)OCO4)n2C)cc1 | -6 | -8 | 0 | -14 | 12 | 26293*
COc1ccc(C(O)c2ncc(-c3cccc(OCc4ccccc4)c3)[nH]2)cc1F (stereo unspecified) | 5 | 0 | 0 | -3 | 10 | 3710
N#Cc1ccccc1NC(=O)Nc1ccccc1 | 3 | 0 | 50* | -7 | -3 | 3743
COc1ccc(/C=N/n2c(-c3ccccc3)n[nH]c2=S)cc1 | -2 | 6 | 3 | -22 | 3 | 4051
C#CCn1cccc(C(=O)Nc2ccc(OC)cc2)c1=O | 4 | 2 | -1 | 2 | 16 | 3722
O=C(CCCN1C(=O)c2cccc3cccc(c23)C1=O)N1CCN(c2ccccc2O)CC1 | -2 | 0 | 8 | -10 | 25 | 2517
CCOc1cc(/C=N\NC(=O)OC)ccc1OC(=O)c1ccco1 | -3 | 0 | 1 | 8 | 3 | 3299
CN1C(=O)N(C)C2(c3ccccc3)NC(=O)NC12c1ccccc1 (stereo unspecified) | -1 | 0 | 3 | 6 | 6 | 3704
Cc1cccc(/C=N\Nc2cn[nH]c(=O)c2Cl)c1 | 3 | 12 | -3 | 11 | 44* | 17627*
Cc1ccc(C(=O)C(=O)c2ccc(C)c(N)c2)cc1N | 13 | -4 | -1 | ? | 10 | 4043
CSc1nc2ccccc2n1Cc1cccc(F)c1 | -3 | 0 | 4 | 13 | 8 | 3543
CCOC(=O)C1CCCN(C(=O)Cc2c(C(=O)O)[nH]c3ccccc23)C1 (stereo unspecified) | 0 | 0 | 5 | 1 | -3 | 23230*
CN(Cc1ccc(C(F)(F)F)cc1)C(=O)[C@H]1O[C@@H](n2ccc(=O)[nH]c2=O)[C@H](O)[C@@H]1O | 6 | 0 | 0 | 9 | · | 4244
O=C(CSc1ncn[nH]1)Nc1c(F)cc(F)cc1Br | -1 | ? | 0 | -2 | 1 | 23998*
O=C(COC(=O)c1cc(-c2cccs2)nc2ccccc12)NCc1ccco1 | -2 | 0 | 45* | -2 | 8 | 3422
CC(C)=C(NC(=O)c1ccccc1Cl)C(=O)NCCc1nc2ccccc2[nH]1 | 0 | 0 | -2 | -2 | 1 | 4041
O=C1NC(c2ccc(Cl)cc2)Nc2ccccc21 (stereo unspecified) | 0 | 0 | 8 | -8 | -4 | 4537
Cc1ccc(NS(=O)(=O)c2ccc(N3C(=O)CCC3=O)cc2)cc1 | -18 | 7 | 0 | 10 | 4 | 18928*
Cc1ccccc1-n1c(SCC(=O)N2CCN(c3ccccc3)CC2)nnc1-c1ccncc1 | 1 | -1 | 0 | -1 | -10 | 21220*
CCOc1ccc(C(=O)Nc2c3c(nn2-c2ccc(F)cc2)CS(=O)C3)cc1 (stereo unspecified) | -1 | 0 | -2 | -13 | -1 | 4478
CCCc1cc(C(=O)NNC(=S)NCC)c2ccccc2n1 | 0 | 0 | 0 | 1 | 16 | 1976
CCOC(=O)CN(C(=O)CSc1nnc(-c2ccc(OC)c(OC)c2)o1)c1ccccc1 | 1 | ? | -1 | -2 | -4 | 20211*
Cc1onc(-c2ccccc2Cl)c1C(=O)NC1CCS(=O)(=O)C1 (stereo unspecified) | 6 | 0 | 0 | -4 | -9 | 5003
C[C@@H]1CN([C@@H](C)CO)C(=O)Cc2cc(NC(=O)Nc3cccc4ccccc34)ccc2O[C@@H]1CN(C)Cc1ccc(C(F)(F)F)cc1 | -6 | 0 | 5 | -14 | 8 | 3473

Compound activity as filed in PubChem.
